Measurements reported in the supplement of paper PMC3334620.
The full ranking holds about 33,000 sequences; the median of “E-score (-0.5 to 0.5)” is about -0.012, and the highest 2% start at about 0.27. This excerpt belongs to a sample that is enriched for the highest values.

target: T1, Vhr1 (UniProt P40522); test: PBM E-score (8-mer binding enrichment) (E-score (-0.5 to 0.5)); higher = stronger / more preferred TF binding; conditions: protein concentration: 200 nM; construct: GST-full length
T1 sequence: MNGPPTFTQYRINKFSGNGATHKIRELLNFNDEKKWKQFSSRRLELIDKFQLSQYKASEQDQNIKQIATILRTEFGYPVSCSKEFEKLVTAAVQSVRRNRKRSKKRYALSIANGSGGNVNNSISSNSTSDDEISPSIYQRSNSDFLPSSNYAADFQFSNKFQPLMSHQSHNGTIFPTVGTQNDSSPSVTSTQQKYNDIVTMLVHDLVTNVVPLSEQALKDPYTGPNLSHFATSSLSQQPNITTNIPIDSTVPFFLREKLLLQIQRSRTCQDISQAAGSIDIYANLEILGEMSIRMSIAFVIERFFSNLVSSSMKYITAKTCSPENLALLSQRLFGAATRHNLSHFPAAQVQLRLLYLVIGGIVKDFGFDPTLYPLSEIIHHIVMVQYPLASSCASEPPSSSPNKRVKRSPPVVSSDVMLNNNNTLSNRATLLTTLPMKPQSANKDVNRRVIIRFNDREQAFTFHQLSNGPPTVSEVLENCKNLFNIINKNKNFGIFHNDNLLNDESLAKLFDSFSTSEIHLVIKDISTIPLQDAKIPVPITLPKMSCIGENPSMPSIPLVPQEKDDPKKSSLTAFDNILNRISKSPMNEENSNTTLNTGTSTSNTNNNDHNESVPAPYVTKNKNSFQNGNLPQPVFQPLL
Experimental: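 Universal 'all 10-mer' protein binding microarrays (Agilent AMADID 015681) probed with GST-tagged S. cerevisiae TFs (full-length or DBD) made by in vitro transcription/translation (PURExpress), about 100-200 nM. Bound TF was detected with fluorescent anti-GST. Each ungapped 8-mer (which stands for itself and its reverse complement) is scored by the PBM enrichment score (E-score), a modified Wilcoxon-Mann-Whitney statistic from -0.5 to +0.5, computed with the Universal PBM Analysis Suite. Scale: above 0.35 generally sequence-specific binding.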

Sequence	PBM E-score
ATTGTTCC	0.127
CGACTAAA	0.0758
CCAATCAG	-0.0885
ACCCGCGT	0.00191
CTCACACA	0.299
GGACTAAC	-0.00735
CACACAAA	0.124
CCTTCTGA	-0.149
ACTCACAG	0.325
GTTAACGA	-0.043
AATGATGA	0.163
AGACACCG	0.21
ACGGGAGG	-0.13
AGTTGCAT	-0.0357
CGTAATTA	-0.128
CTGACTTA	0.187
GCTTAAAA	-0.0463
AACTGAAT	0.00051
TACACACA	0.268
CTGCACAC	0.045
CTACTCCA	-0.0498
AATGAGTC	0.426
CGCGGGCC	0.187
GACTTGAA	-0.152
CGACTCTA	0.225

Sequence	PBM E-score
CTAAGAAA	-0.112
GCCACTCC	0.205
ATGGTATG	0.00124
AAGTTTGT	-0.034
ACCCATGA	0.287
AACTCATC	0.209
GACCCACA	0.284
CACGCGTC	0.275
ACGAACCA	0.273
AGTCAGCC	0.402
ACCTCCTG	-0.139
CATACCCA	0.271
CGACTGTC	0.102
CTCCAATC	0.0374
TAAGCCTA	-0.259
AAAGAGTC	0.0469
CGGGGTCC	-0.227
CCAGTCGC	0.13
ATGTAGTA	0.0473
ATAGTCAC	0.41
CCCGCCGG	0.134
CAATGGTC	0.115
AATCATAT	0.296
ACTCGCTG	0.0751
CGTCATAA	0.016

Sequence	PBM E-score
GATTCCGC	0.216
ATGACTTA	0.349
AACAGCTC	0.0178
CCTCGCCG	-0.118
AACCATGC	0.234
AATCATAC	0.4
CTCATCAG	0.312
GAAACACA	0.0985
CGCGCGCC	0.228
AATCAGGT	0.268
GTCACAGA	0.157
CTAAAGAG	-0.0856
CCATCATC	0.138
CCTACACG	-0.0152
AAATCATC	0.245
CCACTCAG	0.0902
GAATCAAA	-0.0259
GGTTGTGA	0.143
ATAGACGG	0.00408
GTAGCGAA	-0.027
CGGCTCGC	0.0809
CGCCCGAA	-0.0969
ATTAGCGA	0.142
ACCGACTC	0.34
CAAATTGA	-0.124

Sequence	PBM E-score
AATAGGGC	-0.124
AGGAACCT	-0.0548
TAACCTAA	-0.187
ACAGGGTC	0.133
CCTCATCC	-0.182
CCTCACAG	0.0151
CACACCTG	0.207
CACTAATC	0.19
AGGATGAG	0.225
CATGGCTC	0.28
CACCTGCA	0.0182
GATAGTCA	0.357
ACCAACAT	0.157
CTGGGTGA	0.275
ACTGAGCT	-0.0929
ATGGTCGA	-0.0168
CAGGAGTA	-0.00382
ATCGTCAT	0.134
ATGCTTGA	0.0306
AGTCGGAC	-0.0678
CTGAGATA	-0.128
ATTCTATC	-0.154
AAGTCGAC	0.17
GGACTCCA	0.13
GAGTGTAA	0.0325

Sequence	PBM E-score
GAAAATTC	-0.274
GCATTGAA	-0.0212
AGCGAGTC	0.275
TAATCAAA	0.101
GATTGACA	0.0916
CAGTCGCA	0.0715
ATTTTGCC	-0.15
ACTCAACA	0.289
AGCGGCTC	-0.0971
GCAAGTCA	0.279
CCGACTAC	0.269
AACGGTTG	0.038
ACCGAGTG	0.13
GCCTTATA	-0.0741
AATTGAGT	0.272
CGCGGGCA	0.287
CATATCAA	0.278
CAACATGG	0.0395
AACACACA	0.33
CACAATGC	0.132
ATCTGATA	0.0202
AGATCACC	-0.0605
AACTCAGA	0.0696
GTCCGGAC	0.273
GCTCAGTA	-0.0102

Sequence	PBM E-score
ACAGGAGG	-0.164
CGTCATCA	0.0722
CCGCCTTC	0.0298
TATAAGCA	0.00418
CCATCCTC	0.0474
CCAGCGAG	0.181
CGCCCTCA	-0.16
CAAATCAG	-0.0128
GCTAATCA	0.262
CTGACTAC	0.361
AATAGTCT	-0.0519
CCTAGTCG	0.0391
AAGTTGTG	-0.00706
AGTGATTG	0.343
CGCGAGTA	0.112
ACGATGCT	0.0556
ACCCATAG	0.0609
GTGGGACA	0.0875
AGAAGCGC	0.16
AAAAGCCA	-0.0583
CCCGATGC	-0.18
TACTGCAA	-0.0559
ACCAACCA	0.163
CAAGGCAC	-0.0306
GTCACACA	0.303

Sequence	PBM E-score
TCTGCCAA	-0.205
ACTCATAC	0.284
CTTACCCC	-0.156
ACTACACA	0.327
AATCACGT	0.225
AGTCAGAA	0.18
TAGTCACA	0.394
CAAGACTG	-0.0294
CAAACGAG	0.0174
CCTTCGCC	-0.031
AAGAGTCC	-0.149
CCGAGTCG	0.336
CCGTCACA	-0.0936
GCTAGTTA	0.00532
CGTCGGCA	0.044
TACGGCGA	0.0569
GTTGAAAC	-0.0891
CGATGGGA	-0.0641
ACCCTACC	0.00399
AGCTCCCT	-0.235
ATAGCGCC	0.0931
AGAGTCAG	0.399
GGTGGTCA	0.00378
ATTATACG	0.303
AATGATTG	0.199

Sequence	PBM E-score
AAGTGACA	0.0587
ACTAAACG	-0.0382
TCACCCCA	0.305
ACTCATTC	0.367
TATAGTAA	0.15
ATACCCAC	0.176
GTGATTCA	0.408
GGCTGCCA	0.181
AAAGTTCG	-0.228
CCCACCCA	0.263
TGATAGCA	0.194
CCGGTGGC	-0.0116
CGATTTTA	-0.0769
GTCTGTGA	0.235
AATGACTC	0.463
ATTTGGTG	-0.068
CAATTCTG	-0.077
CCTTGACC	-0.111
CGACTACA	0.272
ACGATGCC	-0.257
GGGATGAA	-0.00977
GCTCTCAA	-0.0323
GCGAAACC	-0.0227
AACTATTG	0.13
AAGATTCG	0.0242

Sequence	PBM E-score
AATCGTGT	0.0868
AACTCACC	0.224
AGGACTGA	-0.143
ATCATTAC	0.274
CATACTGA	0.123
TATACCCA	0.0126
CACCCGTC	0.0428
AATGAGCC	-0.00477
CGTCACTA	0.0865
AGTAGTAG	0.0116
TAGAGGGA	-0.0999
AGACTGTG	-0.0209
CGTACTCA	0.283
AGTTTATG	-0.0791
TGACTAAA	0.326
AATATATG	0.19
TATCACCA	0.0885
ATTTCTGA	-0.152
ACGACTCG	0.327
CCCATGAC	0.332
TGGTCCAA	-0.0804
GGCGCGAA	0.0599
GTAGTTGA	0.277
AATGACGC	0.00169
CTAGTCAG	0.247

Sequence	PBM E-score
AGAGTATC	-0.0198
AGATTGGA	-0.0483
CATTCGCC	0.00808
GAGTGCGC	-0.0251
ATACTGCA	0.234
CGGCTACA	0.153
CGTCAGCC	0.044
TGTCATAA	-0.0558
CCGCGCAA	-0.026
ACGACAAA	0.092
CAGTATCC	0.124
AACGAATC	0.125
CATCCATC	0.0866
GACTCCTC	0.4
AACTATGA	0.22
AGGTCACC	-0.16
AAGACTCC	0.158
CAAGCAAG	-0.0582
AGTGAGTG	0.00138
ATGAATCG	0.214
GAGTTAGA	-0.0441
TAGCACAA	-0.0198
ATCAGGTA	0.193
CTCATGAA	0.0223
CTACGCCC	0.0207

Sequence	PBM E-score
ATTCGGCC	0.0234
GTTGACTA	0.261
ATTACTCC	0.0722
AGGCTACA	0.0844
CTTATCGC	-0.0118
ATGAGATA	0.134
CATACCCC	0.105
ACTCATAT	0.229
TCTTTCCA	-0.157
ACCAGTCA	0.298
GATGGGTA	0.285
GATCATAC	0.114
CGCGATTA	0.162
ACACAGCA	0.286
ACTATGAT	0.351
AGCCACAT	0.22
CACTATGA	0.173
GGTGATGA	0.233
AAAGTCAC	0.246
CAAGCTCG	0.0842
AGTCAGAT	0.27
TGACAGCA	0.127
ACTGGCTG	0.0954
CCACCTCG	-0.085
ATAATCAC	0.308

Sequence	PBM E-score
CAGATCAG	-0.112
ACTCCGAC	0.332
CGTCACGC	-0.208
ACGCGCGC	0.107
ACAGGCGC	-0.173
AGAGTCCT	-0.17
GAGGTATA	0.113
CTGCAGAA	0.0335
CCACTCGG	-0.147
ATGACTGA	0.368
AAATGCGA	-0.00728
ACCGTTCA	-0.0238
CTCAACTA	0.106
CATGAGAC	0.274
ATCTGATC	0.085
CATCATAA	0.133
CCTGCACA	-0.0959
CCAACGCC	-0.203
AGAACCAA	-0.0911
CTCCCCGC	0.325
CCGACTGA	-0.0635
CGTCCTAA	0.0547
ATAGCTCA	0.0225
ACAGTATG	0.277
GTAACCAA	0.103

Sequence	PBM E-score
ATAGATGC	-0.0668
AGGATGAT	0.309
CAGAATCA	0.313
GCAGCTTA	-0.0202
GCGCTAAA	-0.142
ATGATTCG	0.412
ACCGACTA	-0.0288
GGCGCTAC	-0.192
AATTGTTA	-0.0275
CACCAAGG	0.0118
AGTATGAG	0.0941
ACTAGAGT	0.0036
CGACTCAA	0.386
AACCCGCC	0.136
ACACTTTA	-0.0402
AGAGGCTG	-0.116
ACTCAGGC	0.259
ATGCATGA	0.165
AATCATGG	0.387
ACTAATCG	0.251
TAACACGA	0.212
GAAGCACA	-0.00604
CGGTAGAC	-0.00049
ATCGTCTA	0.0131
TCGCAGCA	0.0961

Sequence	PBM E-score
ACAGAGTG	0.0123
CAGACTCC	-0.0111
CCAGTCAA	0.045
CACGACTC	0.378
CCTCGCGC	-0.0292
AGAGCCCT	-0.165
ACTCATCG	0.304
AGGATCTC	-0.119
ACCATAGT	0.0959
AAGCCATT	0.0335
ACGACTGG	0.0415
AGTAGTCG	0.292
GACTCAAC	0.42
AACGACTA	0.0488
AACTGATC	0.157
GCACAGAA	-0.0823
CATGGTTA	0.215
CATCGATG	0.302
CCGAATCA	0.288
GCCTTCAC	-0.0812
